# Screen size: about 53,000 sequences; about 3,700 (7%) were called active.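 The calls were made as follows: active = gene knockdowns whose robust z-score for IL-1 alpha signal is at least 2 or at most -2, so actives lie on both sides; inactive = the rest.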 The full list was thinned out, with actives kept by preference.
# Assay: Components of the Cytosolic LPS Sensing Pathway: Gene Identification via Genome-wide siRNA Screen;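 also: robust z of the log signal after scaling to non-targeting control siRNA wells of the plate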
# Conditions: RAW264.7 macrophages, IL-1a HTRF, actives lie on both sides, screened at 100 nM (by protocol), cells primed 5 h with Pam3CSK4 first
# How it was run: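 IL-1a HTRF of supernatants after 24 hour LipidA transfection of Pam3CSK4-primed (5 hours) RAW264.7 cells, 48h post-siRNA transfection (100 nM). Scores: percent of plate negative-control median, then log-based robust z-score.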
row,Sequence,z-score
1,GGAAGUUUGUUUGCUGUUATT against Slx4ip,1.08 (inactive)
2,CGUGAGAUCAUUGAUGUGGTT against Ankrd2,-1.16 (inactive)
3,GCUGAUUAGCCAUGUAAUUTT against Cebpg,-0.481 (inactive)
4,GGUCAGCAUUAUCAAGCCUTT against Hsd11b2,0.159 (inactive)
5,GGAAGAAAUGCAGGUGUGGTT against Gab3,-2.15 (active)
6,UGCCACUGCCAAAAAAUAATT against Tex18,-0.838 (inactive)
7,GGCUGCCUUGCUGAUUUGATT against Boc,0.762 (inactive)
8,GGAGCAUUUUAUUCAGAUGTT against Rad23b,2.22 (active)
9,GGACUAUGUCUUUGACAAATT against Cdyl2,-0.133 (inactive)
10,GCGUACGUUCUCCUAACAUTT against Hbs1l,-1.9 (inactive)
11,GGAGAUUUACUCACAGUUCTT against Kcnip4,1.26 (inactive)
12,GGAUGAGGGAACGUACAUUTT against Il18r1,5.74 (active)
13,GGCGGCUGAAAGUUUUGCATT against Pklr,0.94 (inactive)
14,AACAGAUCUUCUCUGGUCCTT against Klra15,-2.47 (active)
15,GCGAUUGAGAGGCUACACUTT against Pigb,0.402 (inactive)
16,GCAGCCUAUGGAAGAUCACTT against Tle4,2.8 (active)
17,GGCACUCAGCAAGAUUGUATT against Nr2c2ap,-0.28 (inactive)
18,GCCAUGUUAAAUUCUCUACTT against Poln,0.575 (inactive)
19,CCAGCUUCAUGCGUUUAAATT against Stx16,1.4 (inactive)
20,GCCAUUAACUAUGGGACCUTT against Lck,-0.0729 (inactive)
21,GCAAUGGACUACUGCUGCUTT against Olfr704,-2.26 (active)
22,GGAAAAGGUUAAACUUUGATT against Cenpc1,0.165 (inactive)

row,Sequence,z-score
1,GCGGCAGAUCUUCGAUUUCTT against Nkain1,0.168 (inactive)
2,GGCCUCAGACCUUCUAUGATT against Mtap,-0.149 (inactive)
3,GGAAACACCAAGAUUCCAGTT against Sprr3,-0.445 (inactive)
4,GGUGAAGAGCUUCUUGAUCTT against Zfyve27,-0.362 (inactive)
5,CCAGAUUGUCACUUGCUACTT against Skint3,1.25 (inactive)
6,CCUCUUGGUUAAAUAAUGUTT against Rnf103,-1.9 (inactive)
7,GAUUUUCUUUGUUCAUCUCTT against Olfr727,-0.535 (inactive)
8,CCAUCAAGAUCUCUCAGUATT against A630091E08Rik,-1.25 (inactive)
9,GGCACAAGUUGACCAAUAUTT against Rtn1,-0.263 (inactive)
10,GGGAGAACAGCGACAAACATT against Cbfb,1.82 (inactive)
11,CCUCCACUAUACGGUAAGUTT against Pla2g2c,-3.37 (active)
12,GGUGUUCAGAUGGUUCCCATT against Exosc1,-1.19 (inactive)
13,GGAUAUUGAUUCAGUCAAGTT against Rac2,-1.16 (inactive)
14,GGUGGAUGAGUUGUUCCUUTT against Adck5,0.637 (inactive)
15,CCAAAUCCGGGAAAAAGAGTT against Armcx5,-0.459 (inactive)
16,GGUACUCACAUCUCCAAAGTT against Zfp948,-0.881 (inactive)
17,GCAUAAACUUUAGGCAUGGTT against Alg13,-0.123 (inactive)
18,GGGUUUUCUCAUUGUCUUUTT against Rce1,-1.91 (inactive)
19,GGCAAAGGACUUCAUGGCUTT against B4galt4,-1.42 (inactive)
20,GCAUGUCUCAACUAAGGACTT against Upk3b,1.03 (inactive)
21,GGUUCCAUAACCUGUGUCATT against Fbxo28,0.272 (inactive)
22,GCCAAGACCUAUGAGUAUATT against Naaladl1,1.33 (inactive)

row,Sequence,z-score
1,CCCUAUCUUCAGGCCAUUGTT against Gm10283,-1.97 (inactive)
2,GCACGAGGAUGUGAUAUUCTT against Txndc2,-0.65 (inactive)
3,GGUCCUGGACUUCAUGCUATT against Galnt6,2.75 (active)
4,GCUACAGGGAAAAAGUUCCTT against Olfr994,0.383 (inactive)
5,GUCUCUUUGCCCUGUGCUATT against Vmn1r239-ps,0.0206 (inactive)
6,GGCUUCCAAAACAAAUCAATT against Rgn,0.857 (inactive)
7,GGAUGAAGAACUGAAAUCUTT against Unc13b,0.167 (inactive)
8,GGAAGAGGACACAUUAGGCTT against Gtsf1l,0.11 (inactive)
9,GGAUUAAUUAAUACUUGGCTT against Rps9,0.986 (inactive)
10,GGACCUGAAACACGCCAAUTT against Cdk18,-0.35 (inactive)
11,CCGACACGUUCUCAAUGUCTT against Gss,-0.496 (inactive)
12,GGGAAACUCUGUCCAAUUGTT against Eif2d,0.402 (inactive)
13,CGUGGAACAUAAGAAUGGATT against Gapdhs,0.269 (inactive)
14,GGAAGUGGAAAAAGUUUAGTT against Brip1,0.442 (inactive)
15,CGAGAAGGGAUUUUAGAAGTT against A830018L16Rik,-0.92 (inactive)
16,GGCCUCCUAUAGACGGGAUTT against Vdac3,2.49 (active)
17,GCGAUCACAGACAUCAUUGTT against Rabgef1,-0.423 (inactive)
18,GGAGAUCUUAGCAAAGUAUTT against Degs1,2.41 (active)
19,GCACUGCAACACUUGGUCCTT against Lcn12,-0.99 (inactive)
20,GCUUUAUGGGAGACAAAGGTT against 1700022I11Rik,2.53 (active)
21,CCCGAGAUGAGGAACUUUUTT against Ndnf,-0.359 (inactive)
22,GGAGUCUCCUUAUAUUAAUTT against Alcam,0.896 (inactive)

row,Sequence,z-score
1,GGGUGACCUAAAGAAUUAATT against Ybx3,0.849 (inactive)
2,GGCCUUACUCUUAAGUUCUTT against Brf1,3.7 (active)
3,GCGUGUUGAAUUGAGGAAGTT against Galnt11,4.15 (active)
4,GGAUGUGUCUCACUUCUUGTT against Th,-1.5 (inactive)
5,GCUUCAUCGAACAAGUCGCTT against Pcbd1,0.715 (inactive)
6,GGUUUUGGAAAAAGUGGAUTT against Chp1,-0.867 (inactive)
7,GCAAGAACGCAAGAUUCAATT against Acoxl,0.581 (inactive)
8,GGGACGGAGAAAAGCUUUUTT against Olfr419,3.92 (active)
9,GGACCUCAGCGAAGACAAUTT against Cd300e,0.114 (inactive)
10,GGACCAUGGAUAUUUAAAGTT against Mafk,-0.297 (inactive)
11,GGCUGUUAUCCAGAGAGAUTT against Nim1k,0.177 (inactive)
12,GGACUGUCCUCCAAUUUGCTT against Nat8f3,-2.6 (active)
13,GGAAAUAUAUGUCAUGUCATT against Nars,2.37 (active)
14,GCCUUAAAAGACCUGACGUTT against Abca8b,2.12 (active)
15,GGAAAAUAAGCUAAGGAAGTT against Peg12,-0.018 (inactive)
16,GCCAGAGCUAGUUGAAUCCTT against Rce1,1.14 (inactive)
17,GGGAAUCAAAGGCUUUGGGTT against Ms4a1,-1.15 (inactive)
18,CCAGUUCAGAGAUUAUCUUTT against Olfr826,-2.13 (active)
19,CGCAGAAAGAGCAUCAGAUTT against Atg9a,-2.42 (active)
20,CGUUCUUGAGAGUCGAUCATT against Smoc2,-0.19 (inactive)
21,CCUGUUAAACAGGACUAGUTT against Tmem263,-1.51 (inactive)
22,GGAGAUCAUCCACUUCCAGTT against Dbh,2.06 (active)

row,Sequence,z-score
1,CCUUAAUCCAAACAAGUCUTT against Ncl,1.08 (inactive)
2,GCCAAUAAGAACAACGAUGTT against Des,0.732 (inactive)
3,GGGACUUUCGUAAUAAACCTT against Lman1,-1.26 (inactive)
4,GGCUUUGUAGAAAAUUCAUTT against Polr2a,-2.15 (active)
5,GGAAGCAUUGAAGAUAAGATT against Topbp1,-0.273 (inactive)
6,CGUGAACAGCUUUAAGGUGTT against Usp27x,1.34 (inactive)
7,CCCUAGCGGAAAUUGUCAATT against Nono,0.328 (inactive)
8,GGAAAAAAUUAAAGAGCACTT against Gmcl1,2.15 (active)
9,CGCGAGGAAGUCGAGGUAUTT against Pax2,1.17 (inactive)
10,GGAUAUCCGUGAGAUUUCATT against Timm9,3.7 (active)
11,GCAAGAAGCCUGCCAAUAUTT against Etd,2.05 (active)
12,GGAGAAAGCAGAAAUUGAATT against Mfap1a,-1.31 (inactive)
13,GCAAGGUGACAUCAGAAGUTT against Flot2,-0.709 (inactive)
14,GGAAGGUGUCAAUAAAGAUTT against Lypd3,0.0184 (inactive)
15,GGAUGGAGAGAUAAGAAAATT against Lmntd1,-0.572 (inactive)
16,GGAGAACUGAAGAAUCCAATT against Med11,1.78 (inactive)
17,GGCUUUUGACUUUACCCUATT against Acy3,-1.3 (inactive)
18,GGAUGAUGACAUUCACUUATT against Ntan1,-0.619 (inactive)
19,GGAAAAUGGCAGAAAUGAATT against Vps26a,-1.97 (inactive)
20,GGAAAACUGCGUUUGGAAATT against Neil3,0.387 (inactive)

# Source: PubChem BioAssay AID1508600 (Functional Genomics Laboratory (NCATS/FGL), 2020)
